{"source": "PubChem BioAssay AID2315", "about": "(National Center for Advancing Translational Sciences (NCATS), 2010)", "note": "Several values for one entry are separate records, joined by “and”; a condition that tells them apart may be missing. Equal entries are not always repeated. The whole screen tested about 290,000 compounds, of which about 27,000 (9.3%) were called active. No stated cut-off is given here; in the data, active means inhibition mostly above about 28% (no sharp cut-off); inactive means mostly below about 43%. Only a selection was taken, and actives are over-represented in it overall."}
{"assay": "A qHTS for Small Molecule Inhibitors of Shiga Toxin; further: 0% is about no effect", "conditions": "Vero cells, Shiga toxin protein synthesis inhibition reporter; at 38.7 µM, stronger effect = higher value"}
{"smiles": "CCOC(=O)Cc1ncccc1C(=O)Nc1ccc(OC)cc1", "inhibition": "6.55% (inactive)"}
{"smiles": "O=c1c2cc([N+](=O)[O-])ccc2nc2n1CCC2", "inhibition": "-7.31% (inactive)"}
{"smiles": "CCc1nc2ccc(C(=O)N3CCN(c4cccc(Cl)c4)CC3)cc2nc1CC", "inhibition": "-14% (inactive)"}
{"smiles": "O=C(C1CCC1)N1CCN(c2ccccc2)CC1", "inhibition": "-2.3% (inactive)"}
{"smiles": "CCOCCOC(=O)C1=C(C)NC(=O)NC1c1ccc2c(c1)OCO2", "note": "(stereo unspecified)", "inhibition": "-11.9% (inactive)"}
{"smiles": "O=C(N/N=C\\c1cc2c(cc1Cl)OCO2)c1ccc(Br)s1", "inhibition": "-3.59% (inactive)"}
{"smiles": "CC1CC(C)CN(CCOc2cccc3ccccc23)C1", "note": "(stereo unspecified)", "inhibition": "-12.3% (inactive)"}
{"smiles": "COc1ccccc1OCCn1c(SCC(N)=O)nc2ccccc21", "inhibition": "-12.1% (inactive)"}
{"smiles": "O=c1cc(Cl)c2ccccc2n1-c1ccccc1", "inhibition": "-8.33% (inactive)"}
{"smiles": "Cc1ccc(COc2ccc(C(=O)NN)cc2)cc1", "inhibition": "30.5% (inactive)"}
{"smiles": "CCCSc1nc2[nH]ncc2c(=O)[nH]1", "inhibition": "-9.31% (inactive)"}
{"smiles": "COC(=O)c1ccc(C2C3=C(Nc4nnnn42)c2ccccc2OC3)cc1", "note": "(stereo unspecified)", "inhibition": "-11.2% (inactive)"}
{"smiles": "COc1ccc(OC)c(NC(=O)CSc2nc(-c3ccccc3)cc(=O)[nH]2)c1", "inhibition": "-4.35% (inactive)"}
{"smiles": "CC1=C/C(=N\\OS(=O)(=O)c2ccccc2)C=CC1=O", "inhibition": "67.3% (active)"}
{"smiles": "COc1ccc(-c2cn3ccc(C)cc3n2)cc1", "inhibition": "-17.1% (inactive)"}
{"smiles": "Cc1cc(O)c(NC(=O)c2ccc(C)c([N+](=O)[O-])c2)cc1C", "inhibition": "57.7% (active)"}
{"smiles": "O=C(CCc1nnc(Cc2ccc3c(c2)OCO3)o1)NCCc1ccccc1Cl", "inhibition": "-5.99% (inactive)"}
{"smiles": "COc1cc(NC(=O)C2=CC(c3ccco3)=NS(=O)(=O)N2C)cc(OC)c1OC", "inhibition": "-2.22% (inactive)"}
{"smiles": "Cc1ccc(S(=O)(=O)NNC(=O)/C=C/c2cccc(F)c2)cc1", "inhibition": "-5.71% (inactive)"}
{"smiles": "O=C(c1ccc2c(c1)OCO2)N1CCOCC1", "inhibition": "1.95% (inactive)"}
{"smiles": "COc1ccc(NC(=O)NN2CCN(C)CC2)c(OC)c1", "inhibition": "-17.8% (inactive)"}
{"smiles": "Cc1ccc(NS(=O)(=O)c2ccc3c(c2)NC(=O)CO3)cc1", "inhibition": "-11.9% (inactive)"}
{"smiles": "c1csc(-c2nnc(COc3ncnc4sccc34)o2)c1", "inhibition": "13.6% (inactive)"}
{"smiles": "Nc1cccc(-c2cc(-c3ccccc3)nc(-c3cccc(N)c3)n2)c1", "inhibition": "-3.83% (inactive)"}
{"smiles": "CC(=O)c1ccc(N2CCN(S(=O)(=O)c3c(C)[nH]c(=O)[nH]c3=O)CC2)cc1", "inhibition": "16.6% (inactive)"}
{"smiles": "O=C(CSc1nc2ccccc2[nH]1)N/N=C/C=C\\c1ccccc1[N+](=O)[O-]", "inhibition": "30.8% (inactive)"}
{"smiles": "NC(=O)CN1CCCC1c1ccc2c(c1)OCCO2", "note": "(stereo unspecified)", "inhibition": "-2.56% (inactive)"}
{"smiles": "CS(=O)(=O)N1CCc2cc(C(=O)Nc3ccccc3Br)ccc21", "inhibition": "50.7% (active)"}
{"smiles": "Cc1cc(Br)ccc1NC(=S)NC1CCCC1", "inhibition": "35.4% (inactive)"}
{"smiles": "O=C(O)CCn1c(Cc2ccccc2)nc2ccccc21", "inhibition": "22.4% (inactive)"}
{"smiles": "CS(=O)(=O)c1ccc2nc(NC(=O)c3ccc(N4CCCC4=O)cc3)sc2c1", "inhibition": "8.48% (inactive)"}
{"smiles": "CCn1c(SCC(=O)Nc2ccc(Br)cc2)nc2sc3c(c2c1=O)CCN(C)C3", "inhibition": "18.8% (inactive)"}
{"smiles": "COc1cccc(-c2nc3cc(C)ccc3o2)c1", "inhibition": "65% (active)"}
{"smiles": "CCCn1nnc2sc3c(c2c1=O)CCC(C)C3", "note": "(stereo unspecified)", "inhibition": "90.4% (active)"}
{"smiles": "C/C(=C\\C(=O)c1ccccc1)Nc1cccc(O)c1", "inhibition": "141% (active)"}
{"smiles": "Nc1nonc1-n1nnc(C(=O)N/N=C/C2CCCCC2)c1-c1ccccc1", "inhibition": "-3.16% (inactive)"}
{"smiles": "Cc1ccnc(N2CCCC(C(=O)NC3CC3)C2)n1", "note": "(stereo unspecified)", "inhibition": "-10.6% (inactive)"}
{"smiles": "O=C(Nc1ccc(N2CCOCC2)nc1)c1c(F)cccc1F", "inhibition": "55.5% (active)"}
{"smiles": "CCC(C)(C)n1nnnc1C(c1ccc(OC)c(OC)c1)N1CCN(C(=O)c2ccco2)CC1", "note": "(stereo unspecified)", "inhibition": "-11.9% (inactive)"}
{"smiles": "COCCCNC(=S)NC(=O)c1ccc([N+](=O)[O-])cc1", "inhibition": "34% (active)"}
{"smiles": "O=C(CCNS(=O)(=O)c1cccs1)N1CCN(c2ccc(F)cc2)CC1", "inhibition": "-7.67% (inactive)"}
{"smiles": "COc1ccc(-c2cc(=O)oc3cc(OCC(=O)N(C)C4CCS(=O)(=O)C4)ccc23)cc1", "note": "(stereo unspecified)", "inhibition": "-5.59% (inactive)"}
{"smiles": "Cc1cc(NC(=O)c2cnn3cccnc23)n(-c2ccccc2)n1", "inhibition": "-5.01% (inactive)"}
{"smiles": "COC(=O)/C=C/C(=O)NCc1ccco1", "inhibition": "18.7% (inactive)"}
{"smiles": "O=C(NCN1CCN(CCO)CC1)c1cnccn1", "inhibition": "13% (inactive)"}
{"smiles": "C[C@H]1[C@H]2c3nc4ccccc4n3C[C@H]1ON2C1CCCCC1", "inhibition": "-7.22% (inactive)"}
{"smiles": "Cc1ccc(/C=C2\\SC(=S)N(CCC(=O)Nc3ccc(O)cc3)C2=O)cc1", "inhibition": "0.715% (inactive)"}
{"smiles": "CC1CCCCC1NC(=O)c1cn(C)c2ccc(S(=O)(=O)N3CCOCC3)cc2c1=O", "note": "(stereo unspecified)", "inhibition": "-15.7% (inactive)"}
{"smiles": "CCCc1nnc(NC(=O)c2cccs2)s1", "inhibition": "39% (inactive)"}
{"smiles": "CCn1ccnc1CN(C)Cc1nc(-c2ccc3c(c2)OCO3)no1", "inhibition": "50.1% (active)"}
{"smiles": "COc1cccc(NC(=O)N2C3CCCC2CC(NC(C)=O)C3)c1", "note": "(stereo unspecified)", "inhibition": "-2.41% (inactive)"}
{"smiles": "CC1CCCC(NC(=O)c2cccc(N3CCCC3=O)c2)C1C", "note": "(stereo unspecified)", "inhibition": "87.5% (active)"}
{"smiles": "CCc1ccccc1NC(=O)c1cc(-c2ccc3c(c2)OCO3)on1", "inhibition": "25.8% (inactive)"}
{"smiles": "COc1ccc(CNS(=O)(=O)c2ccc(-c3cnc(C4CC4)o3)cc2)cc1", "inhibition": "-4.74% (inactive)"}
{"smiles": "COc1cccc(OCCCN2CCCCCC2)c1", "inhibition": "11.6% (inactive)"}
{"smiles": "COc1ccc(S(=O)(=O)NCCc2cc3ccc(C)c(C)c3[nH]c2=O)cc1", "inhibition": "1.8% (inactive)"}
{"smiles": "O=C(NCc1cccnc1)C12CC3CC(CC(C3)C1)C2", "inhibition": "11.5% (inactive)"}
{"smiles": "COc1ccc(/C=N/S(=O)(=O)c2ccccc2)cc1OC", "inhibition": "-10.1% (inactive)"}
{"smiles": "COc1ccccc1C1CCN(C(=S)Nc2ccc(Br)cc2)CC1", "inhibition": "47.5% (active)"}
{"smiles": "O=C(COC(=O)CNC(=O)c1ccco1)Nc1ccc(F)cc1", "inhibition": "-5.84% (inactive)"}
{"smiles": "c1ccc(Cc2ccc(OCCn3ccnc3)cc2)cc1", "inhibition": "1.57% (inactive)"}
{"smiles": "O=C(N/N=C/c1ccco1)c1ccc(C(=O)N/N=C/c2ccco2)o1", "inhibition": "-3.95% (inactive)"}
{"smiles": "COc1ccc(NC(=O)CNC(=O)Cn2ccc3ccccc3c2=O)c(OC)c1", "inhibition": "-5.3% (inactive)"}
{"smiles": "Cc1ccc(-c2ccc(/C=N/NC(=O)CN3CCOCC3)o2)cc1[N+](=O)[O-]", "inhibition": "-4.74% (inactive)"}
{"smiles": "C=CCNc1ncnc2ccc(Br)cc12", "inhibition": "-28.8% (inactive)"}
{"smiles": "Cc1cc(C(=O)OCC(=O)Nc2nnc(C(C)C)s2)c2ccccc2n1", "inhibition": "-2.62% (inactive)"}
{"smiles": "Cn1c(=O)c2sccc2n(Cc2ccc(Br)cc2)c1=O", "inhibition": "22.9% (inactive)"}
{"smiles": "C/C(=N/Nc1nc(-c2ccccc2)c(CC(=O)O)s1)c1ccccc1", "inhibition": "68.4% (active)"}
{"smiles": "Cc1occc1C(=O)Nc1nnc(C2CCCCC2)s1", "inhibition": "60.1% (active)"}
{"smiles": "COc1ccccc1NC(=O)CCN1CCN(c2ccc(Cl)cc2)CC1", "inhibition": "-2.18% (inactive)"}
{"smiles": "OCCNCCCCOc1ccccc1F", "inhibition": "-2.38% (inactive)"}
{"smiles": "OCCC(O)CO", "note": "(stereo unspecified)", "inhibition": "-8.78% (inactive) and 20.3% (inactive) and 19.5% (inactive)"}
{"smiles": "CS(=O)(=O)c1ccc(-c2nnn(CC(=O)Nc3ccc4c(c3)OCCO4)n2)cc1", "inhibition": "20.6% (inactive)"}
{"smiles": "O=C(COC(=O)CNC(=O)c1ccccc1F)NCC(F)(F)F", "inhibition": "16.2% (inactive)"}
{"smiles": "Cc1ccc(NC(=S)NC2CCCC2)cc1", "inhibition": "85% (active)"}
{"smiles": "CC(C)(C)n1nc2c(c1NC(=O)c1cc3ccccc3o1)CSC2", "inhibition": "-8.8% (inactive)"}
{"smiles": "CS(=O)(=O)c1ccc2nc(NC(=O)C3CCCCC3)sc2c1", "inhibition": "22.9% (inactive)"}
{"smiles": "COc1ccc(C(=O)CSc2nccc(=O)[nH]2)cc1", "inhibition": "11% (inactive)"}
{"smiles": "NS(=O)(=O)c1ccc(NC(=O)COC(=O)c2ccc(Cl)nc2)cc1", "inhibition": "-4.23% (inactive)"}
{"smiles": "O=C(CSc1ccc(-c2ccc(Br)cc2)nn1)NCC1CCCO1", "note": "(stereo unspecified)", "inhibition": "2.72% (inactive)"}
{"smiles": "CC(=O)Nc1ccc(NC(=O)c2sc3nc4c(c(-c5ccc(C)cc5)c3c2N)CCC4)cc1", "inhibition": "-4.09% (inactive)"}
{"smiles": "O=C(Nc1cccc(Cl)c1)C1CCCN(c2cnccn2)C1", "note": "(stereo unspecified)", "inhibition": "-10.4% (inactive)"}
{"smiles": "CCS(=O)(=O)c1ccc2oc(SCC(=O)N3c4ccccc4CC3C)nc2c1", "note": "(stereo unspecified)", "inhibition": "-14.6% (inactive)"}
{"smiles": "O=C(NCCCN1CCOCC1)C1CCCN(S(=O)(=O)N2CCCCC2)C1", "note": "(stereo unspecified)", "inhibition": "-9.17% (inactive)"}
{"smiles": "COc1ccc(C(=O)O)cc1S(=O)(=O)NCc1cccnc1", "inhibition": "2.47% (inactive)"}
{"smiles": "CN(CC1CCCO1)S(=O)(=O)c1ccc(C(=O)Nc2ccc(F)cc2)cc1", "note": "(stereo unspecified)", "inhibition": "11.9% (inactive)"}
{"smiles": "O=c1[nH]c(/C=C\\c2cccc(C(F)(F)F)c2)nc(O)c1[N+](=O)[O-]", "inhibition": "-8.88% (inactive)"}
{"smiles": "CCOc1ccc(-n2c(SCC(=O)Nc3ccc(OC)cc3)nc3sc4c(c3c2=O)CCN(C)C4)cc1", "inhibition": "4.16% (inactive)"}
{"smiles": "CCOC(=O)C1CCN(S(=O)(=O)c2c(C)noc2C)CC1", "inhibition": "30.7% (inactive)"}
{"smiles": "Cc1ccc(-n2nc3cc(C)c(NC(=O)c4cccnc4)cc3n2)cc1", "inhibition": "49% (active)"}
{"smiles": "CCOc1ccc(S(=O)(=O)NCc2ccc3c(c2)OCO3)cc1C", "inhibition": "-11.3% (inactive)"}
{"smiles": "CCN(C(=O)CSc1nnc(-c2ccncc2)o1)c1ccccc1", "inhibition": "-4.1% (inactive)"}
{"smiles": "O=C(O)CC(CC(=O)N1CCOCC1)c1ccccc1", "note": "(stereo unspecified)", "inhibition": "-6.69% (inactive)"}
{"smiles": "CCOc1ccc(Br)cc1S(=O)(=O)Nc1ccc(C(=O)OC(C)C(=O)N(C)c2ccccc2)cc1", "note": "(stereo unspecified)", "inhibition": "-0.904% (inactive)"}
{"smiles": "Cc1cccc(/C(N)=N/OC(=O)c2ccccc2Cl)c1", "inhibition": "74.6% (active)"}
{"smiles": "O=C(Cn1cnc2ccccc21)Nc1ccccc1-c1ccccc1", "inhibition": "-2.99% (inactive)"}
